What was measured:
Assay in all cases: DAPPL (digital affinity profiling via proximity ligation, sequencing); 10 mM Tris-HCl pH 7.5, 50 mM NaCl, 1 mM DTT, 4% glycerol, room temperature, 30 min; GST-TFs on glutathione beads, 16-mer random dsDNA library, 0.1% formaldehyde crosslink after washing; high values mean tight binding
FEV = target: T1, FEV (Homo sapiens, UniProt Q99581 1-238); conditions: protein: recombinant; tags: N-terminal GST; dsDNA, one strand shown
T1 sequence: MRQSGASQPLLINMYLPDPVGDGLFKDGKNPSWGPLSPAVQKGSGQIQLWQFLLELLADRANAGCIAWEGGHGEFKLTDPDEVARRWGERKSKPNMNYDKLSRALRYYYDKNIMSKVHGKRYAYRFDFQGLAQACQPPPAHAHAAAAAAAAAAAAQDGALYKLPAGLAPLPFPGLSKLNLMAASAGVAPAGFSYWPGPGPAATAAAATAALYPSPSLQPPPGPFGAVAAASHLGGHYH
How it was run: (§1)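 Binding signal is defined as a hexamer's read frequency for one factor over its frequency for the tag-only sample. To obtain reads, GST-fused human transcription factors were expressed in yeast, captured on glutathione beads, barcoded with DNA and pooled with that sample. Pools met 200 nmole of a 16-mer random double-stranded DNA library in Tris/NaCl/DTT/glycerol buffer for 30 min at room temperature before washing, 0.1% formaldehyde crosslinking, proximity ligation (BsaI/T4 ligase, 1 h, 37 °C), PCR and Illumina NextSeq500 sequencing.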

ETV5 = ETV5 (Homo sapiens, UniProt P41161 1-510); conditions: protein: recombinant; tags: N-terminal GST; dsDNA, one strand shown
Chain of ETV5 (P41161 whole entry): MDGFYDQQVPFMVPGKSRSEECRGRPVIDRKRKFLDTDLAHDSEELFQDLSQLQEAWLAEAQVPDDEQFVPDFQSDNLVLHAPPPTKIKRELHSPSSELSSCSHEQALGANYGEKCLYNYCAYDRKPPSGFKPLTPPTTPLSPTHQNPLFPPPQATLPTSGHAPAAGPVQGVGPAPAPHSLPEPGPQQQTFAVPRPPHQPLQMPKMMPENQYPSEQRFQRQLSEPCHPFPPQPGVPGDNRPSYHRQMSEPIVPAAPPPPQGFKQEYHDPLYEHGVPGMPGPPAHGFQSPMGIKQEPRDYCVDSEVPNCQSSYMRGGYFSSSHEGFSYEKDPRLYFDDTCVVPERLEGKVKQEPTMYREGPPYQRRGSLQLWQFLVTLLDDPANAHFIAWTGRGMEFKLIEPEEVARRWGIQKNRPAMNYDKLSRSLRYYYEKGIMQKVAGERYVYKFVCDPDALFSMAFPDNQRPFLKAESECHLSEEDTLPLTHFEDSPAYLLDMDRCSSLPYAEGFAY
How it was run: as §1

HSF1 = HSF1 (Homo sapiens, UniProt Q00613 1-529); conditions: protein: recombinant; tags: N-terminal GST; chain copies: 3; dsDNA, one strand shown
Chain of HSF1 (Q00613 whole entry): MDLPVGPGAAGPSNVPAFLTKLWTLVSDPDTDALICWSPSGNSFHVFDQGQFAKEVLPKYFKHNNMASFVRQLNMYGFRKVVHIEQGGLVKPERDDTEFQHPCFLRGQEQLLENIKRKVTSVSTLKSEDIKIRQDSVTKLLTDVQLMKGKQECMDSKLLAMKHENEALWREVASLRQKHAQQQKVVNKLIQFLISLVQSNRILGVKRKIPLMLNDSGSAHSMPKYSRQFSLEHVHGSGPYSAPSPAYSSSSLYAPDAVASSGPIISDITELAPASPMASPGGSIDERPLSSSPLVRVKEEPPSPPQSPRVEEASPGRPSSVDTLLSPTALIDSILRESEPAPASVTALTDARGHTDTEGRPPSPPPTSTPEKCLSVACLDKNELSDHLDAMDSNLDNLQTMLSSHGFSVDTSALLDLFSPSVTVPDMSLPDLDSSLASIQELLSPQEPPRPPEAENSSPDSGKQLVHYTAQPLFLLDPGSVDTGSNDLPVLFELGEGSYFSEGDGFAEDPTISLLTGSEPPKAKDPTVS
How it was run: as §1

SPIC = target: T2, SPIC (Homo sapiens, UniProt Q8N5J4 1-248); conditions: protein: recombinant; tags: N-terminal GST; dsDNA, one strand shown
T2 sequence: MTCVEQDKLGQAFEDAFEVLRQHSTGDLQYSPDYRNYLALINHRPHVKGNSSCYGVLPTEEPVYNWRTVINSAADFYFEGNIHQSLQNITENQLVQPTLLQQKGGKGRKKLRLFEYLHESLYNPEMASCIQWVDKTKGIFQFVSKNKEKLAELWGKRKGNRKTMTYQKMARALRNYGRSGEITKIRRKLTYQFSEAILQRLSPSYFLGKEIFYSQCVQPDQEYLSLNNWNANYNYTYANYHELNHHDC
How it was run: as §1

ELF4 = ELF4 (Homo sapiens, UniProt Q99607 1-663); conditions: protein: recombinant; tags: N-terminal GST; dsDNA, one strand shown
Chain of ELF4 (Q99607 whole entry): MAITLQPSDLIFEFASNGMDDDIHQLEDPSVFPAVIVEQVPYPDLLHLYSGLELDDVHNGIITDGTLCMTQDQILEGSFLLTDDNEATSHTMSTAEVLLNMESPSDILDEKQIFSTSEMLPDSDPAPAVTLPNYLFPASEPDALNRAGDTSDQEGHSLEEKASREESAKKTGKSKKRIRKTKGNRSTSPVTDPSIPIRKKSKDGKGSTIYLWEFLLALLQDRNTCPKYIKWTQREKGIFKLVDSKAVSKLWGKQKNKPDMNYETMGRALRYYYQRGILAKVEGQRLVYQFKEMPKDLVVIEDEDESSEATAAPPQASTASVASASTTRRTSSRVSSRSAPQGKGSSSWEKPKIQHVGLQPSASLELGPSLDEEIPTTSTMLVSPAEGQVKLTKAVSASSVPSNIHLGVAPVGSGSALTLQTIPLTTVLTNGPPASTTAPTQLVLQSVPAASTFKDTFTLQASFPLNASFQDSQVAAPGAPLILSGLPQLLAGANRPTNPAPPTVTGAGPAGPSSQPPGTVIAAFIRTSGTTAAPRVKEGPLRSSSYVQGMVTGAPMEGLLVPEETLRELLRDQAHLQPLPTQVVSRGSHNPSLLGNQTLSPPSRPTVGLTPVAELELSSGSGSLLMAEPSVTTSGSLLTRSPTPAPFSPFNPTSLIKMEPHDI
How it was run: as §1

ELK4 = target: T3, ELK4 (Homo sapiens, UniProt P28324-2 1-405); conditions: protein: recombinant; tags: N-terminal GST; dsDNA, one strand shown
T3 sequence: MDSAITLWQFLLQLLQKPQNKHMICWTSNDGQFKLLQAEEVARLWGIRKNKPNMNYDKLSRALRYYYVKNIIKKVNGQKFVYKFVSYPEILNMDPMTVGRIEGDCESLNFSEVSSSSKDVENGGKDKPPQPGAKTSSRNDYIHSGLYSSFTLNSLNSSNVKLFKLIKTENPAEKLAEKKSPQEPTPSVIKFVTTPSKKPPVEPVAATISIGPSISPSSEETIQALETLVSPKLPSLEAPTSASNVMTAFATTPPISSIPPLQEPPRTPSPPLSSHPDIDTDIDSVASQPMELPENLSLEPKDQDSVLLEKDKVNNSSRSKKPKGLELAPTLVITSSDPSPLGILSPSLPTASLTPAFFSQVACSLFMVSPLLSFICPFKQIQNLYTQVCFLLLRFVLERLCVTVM
How it was run: as §1

ETV2 = target: T4, ETV2 (Homo sapiens, UniProt O00321 1-342); conditions: protein: recombinant; tags: N-terminal GST; dsDNA, one strand shown
T4 sequence: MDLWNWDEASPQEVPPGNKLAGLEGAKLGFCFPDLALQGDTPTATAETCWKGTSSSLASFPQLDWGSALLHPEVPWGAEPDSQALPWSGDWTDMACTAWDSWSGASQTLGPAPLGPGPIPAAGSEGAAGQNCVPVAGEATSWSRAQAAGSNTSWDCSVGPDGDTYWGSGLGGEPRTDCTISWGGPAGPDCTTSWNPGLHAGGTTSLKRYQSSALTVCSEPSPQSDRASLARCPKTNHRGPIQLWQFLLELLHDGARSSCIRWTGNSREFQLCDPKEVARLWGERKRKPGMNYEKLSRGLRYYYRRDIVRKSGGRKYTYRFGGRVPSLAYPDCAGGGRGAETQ
How it was run: as §1

ELF3 = target: T5, ELF3 (Homo sapiens, UniProt P78545 1-371); conditions: protein: recombinant; tags: N-terminal GST; dsDNA, one strand shown
T5 sequence: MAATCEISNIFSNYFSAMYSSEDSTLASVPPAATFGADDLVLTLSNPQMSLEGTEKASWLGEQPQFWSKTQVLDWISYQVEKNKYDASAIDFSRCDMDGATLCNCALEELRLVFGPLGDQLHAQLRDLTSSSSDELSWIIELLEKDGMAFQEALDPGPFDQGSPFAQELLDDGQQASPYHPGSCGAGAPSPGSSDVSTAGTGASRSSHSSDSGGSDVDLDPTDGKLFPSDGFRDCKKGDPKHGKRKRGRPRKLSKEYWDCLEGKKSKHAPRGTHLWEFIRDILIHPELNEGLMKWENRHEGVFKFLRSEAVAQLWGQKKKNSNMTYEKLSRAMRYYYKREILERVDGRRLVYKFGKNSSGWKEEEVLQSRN
How it was run: as §1

CRX = CRX (Homo sapiens, UniProt O43186 1-299); conditions: protein: recombinant; tags: N-terminal GST; dsDNA, one strand shown
Chain of CRX (O43186 whole entry): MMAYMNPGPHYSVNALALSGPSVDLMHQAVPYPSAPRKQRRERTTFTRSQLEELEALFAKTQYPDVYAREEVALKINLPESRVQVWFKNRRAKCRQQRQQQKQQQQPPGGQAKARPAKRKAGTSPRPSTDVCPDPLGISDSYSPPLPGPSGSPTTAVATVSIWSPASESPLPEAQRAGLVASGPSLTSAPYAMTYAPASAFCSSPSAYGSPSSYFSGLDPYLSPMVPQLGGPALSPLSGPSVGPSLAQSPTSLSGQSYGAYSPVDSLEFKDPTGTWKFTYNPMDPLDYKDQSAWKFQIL
How it was run: as §1

ETV1 = ETV1 (Homo sapiens, UniProt P50549 1-477); conditions: protein: recombinant; tags: N-terminal GST; dsDNA, one strand shown
Chain of ETV1 (P50549 whole entry): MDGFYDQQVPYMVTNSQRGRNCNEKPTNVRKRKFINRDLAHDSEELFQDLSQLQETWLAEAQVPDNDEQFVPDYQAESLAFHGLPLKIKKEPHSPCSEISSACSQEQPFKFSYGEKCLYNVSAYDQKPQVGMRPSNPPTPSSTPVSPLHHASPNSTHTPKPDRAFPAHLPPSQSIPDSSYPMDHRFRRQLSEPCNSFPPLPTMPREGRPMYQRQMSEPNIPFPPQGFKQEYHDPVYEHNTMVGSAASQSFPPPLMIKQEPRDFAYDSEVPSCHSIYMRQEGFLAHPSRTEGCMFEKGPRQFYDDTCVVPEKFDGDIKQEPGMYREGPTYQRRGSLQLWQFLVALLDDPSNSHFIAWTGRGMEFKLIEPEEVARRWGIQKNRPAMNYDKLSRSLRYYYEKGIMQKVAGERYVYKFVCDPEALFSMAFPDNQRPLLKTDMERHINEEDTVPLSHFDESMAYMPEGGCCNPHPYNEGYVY
How it was run: as §1

ERF = target: T6, ERF (Homo sapiens, UniProt P50548 1-548); conditions: protein: recombinant; tags: N-terminal GST; dsDNA, one strand shown
T6 sequence: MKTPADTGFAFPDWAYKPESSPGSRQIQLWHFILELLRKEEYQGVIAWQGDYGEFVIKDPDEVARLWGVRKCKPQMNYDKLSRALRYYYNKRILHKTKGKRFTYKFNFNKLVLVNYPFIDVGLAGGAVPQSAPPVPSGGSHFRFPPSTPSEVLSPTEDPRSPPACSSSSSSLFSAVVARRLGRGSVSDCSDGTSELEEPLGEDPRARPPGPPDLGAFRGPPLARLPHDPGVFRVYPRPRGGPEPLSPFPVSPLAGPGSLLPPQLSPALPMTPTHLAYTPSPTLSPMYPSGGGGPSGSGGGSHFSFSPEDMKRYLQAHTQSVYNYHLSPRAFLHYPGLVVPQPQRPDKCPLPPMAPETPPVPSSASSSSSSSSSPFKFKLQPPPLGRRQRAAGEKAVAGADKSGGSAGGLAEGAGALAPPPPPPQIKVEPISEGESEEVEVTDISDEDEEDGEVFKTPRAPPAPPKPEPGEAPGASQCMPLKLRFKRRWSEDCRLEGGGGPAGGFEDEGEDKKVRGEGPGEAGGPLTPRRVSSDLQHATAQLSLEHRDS
How it was run: as §1

ETV3L = target: T7, ETV3L (Homo sapiens, UniProt Q6ZN32 1-361); conditions: protein: recombinant; tags: N-terminal GST; dsDNA, one strand shown
T7 sequence: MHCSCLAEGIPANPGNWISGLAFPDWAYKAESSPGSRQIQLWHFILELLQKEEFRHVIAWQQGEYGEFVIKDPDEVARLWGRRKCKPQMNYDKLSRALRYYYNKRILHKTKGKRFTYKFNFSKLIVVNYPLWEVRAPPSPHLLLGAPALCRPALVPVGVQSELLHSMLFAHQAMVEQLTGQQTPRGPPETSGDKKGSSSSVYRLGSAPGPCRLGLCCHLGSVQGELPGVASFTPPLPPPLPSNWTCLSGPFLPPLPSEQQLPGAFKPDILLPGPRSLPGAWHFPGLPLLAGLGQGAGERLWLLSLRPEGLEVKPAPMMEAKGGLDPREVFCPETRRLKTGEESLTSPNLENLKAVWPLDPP
How it was run: as §1

ETS2 = target: T8, ETS2 (Homo sapiens, UniProt P15036 1-469); conditions: protein: recombinant; tags: N-terminal GST; dsDNA, one strand shown
T8 sequence: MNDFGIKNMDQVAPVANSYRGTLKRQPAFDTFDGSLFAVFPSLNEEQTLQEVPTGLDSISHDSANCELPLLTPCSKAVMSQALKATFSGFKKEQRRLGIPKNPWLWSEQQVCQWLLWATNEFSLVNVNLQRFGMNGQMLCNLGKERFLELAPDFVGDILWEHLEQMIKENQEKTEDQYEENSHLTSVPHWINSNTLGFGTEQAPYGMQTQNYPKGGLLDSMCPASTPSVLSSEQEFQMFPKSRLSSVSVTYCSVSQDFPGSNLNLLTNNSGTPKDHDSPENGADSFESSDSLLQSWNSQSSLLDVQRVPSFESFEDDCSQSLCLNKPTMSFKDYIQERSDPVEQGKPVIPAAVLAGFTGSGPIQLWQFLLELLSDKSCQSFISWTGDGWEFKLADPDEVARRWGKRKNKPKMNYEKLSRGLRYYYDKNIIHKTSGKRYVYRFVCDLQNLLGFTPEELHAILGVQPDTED
How it was run: as §1

SPDEF = target: T9, SPDEF (Homo sapiens, UniProt O95238 1-335); conditions: protein: recombinant; tags: N-terminal GST; dsDNA, one strand shown
T9 sequence: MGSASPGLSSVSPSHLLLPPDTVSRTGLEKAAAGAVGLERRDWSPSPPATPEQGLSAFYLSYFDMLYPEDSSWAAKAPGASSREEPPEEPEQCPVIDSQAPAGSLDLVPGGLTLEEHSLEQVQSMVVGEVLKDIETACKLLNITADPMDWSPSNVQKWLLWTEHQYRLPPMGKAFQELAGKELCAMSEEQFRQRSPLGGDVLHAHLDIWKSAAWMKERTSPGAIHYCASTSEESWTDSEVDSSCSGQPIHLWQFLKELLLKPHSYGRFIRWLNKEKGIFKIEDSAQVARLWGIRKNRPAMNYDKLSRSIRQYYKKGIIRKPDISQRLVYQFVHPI
How it was run: as §1

ETV7 = target: T10, ETV7 (Homo sapiens, UniProt Q9Y603 1-341); conditions: protein: recombinant; tags: N-terminal GST; dsDNA, one strand shown
T10 sequence: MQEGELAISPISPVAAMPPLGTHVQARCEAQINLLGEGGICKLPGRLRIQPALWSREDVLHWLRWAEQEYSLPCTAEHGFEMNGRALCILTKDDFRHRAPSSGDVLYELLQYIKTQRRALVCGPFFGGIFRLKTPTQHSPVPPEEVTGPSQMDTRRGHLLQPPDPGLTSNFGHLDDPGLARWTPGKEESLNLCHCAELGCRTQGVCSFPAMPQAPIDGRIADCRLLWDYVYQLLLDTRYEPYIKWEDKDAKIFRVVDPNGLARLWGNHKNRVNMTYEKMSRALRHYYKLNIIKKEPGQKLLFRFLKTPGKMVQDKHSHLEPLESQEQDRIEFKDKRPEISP
How it was run: as §1

ELF5 = target: T11, ELF5 (Homo sapiens, UniProt Q9UKW6-2 1-255); conditions: protein: recombinant; tags: N-terminal GST; dsDNA, one strand shown
T11 sequence: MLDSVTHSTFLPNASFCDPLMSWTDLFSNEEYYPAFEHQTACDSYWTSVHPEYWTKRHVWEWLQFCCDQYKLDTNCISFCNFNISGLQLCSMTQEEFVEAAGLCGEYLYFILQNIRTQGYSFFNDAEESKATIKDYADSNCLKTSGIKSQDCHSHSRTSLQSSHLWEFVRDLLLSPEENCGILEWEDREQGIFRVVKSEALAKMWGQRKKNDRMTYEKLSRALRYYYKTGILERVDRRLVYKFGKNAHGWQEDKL
How it was run: as §1

ETV3 = target: T12, ETV3 (Homo sapiens, UniProt P41162-2 1-143); conditions: protein: recombinant; tags: N-terminal GST; dsDNA, one strand shown
T12 sequence: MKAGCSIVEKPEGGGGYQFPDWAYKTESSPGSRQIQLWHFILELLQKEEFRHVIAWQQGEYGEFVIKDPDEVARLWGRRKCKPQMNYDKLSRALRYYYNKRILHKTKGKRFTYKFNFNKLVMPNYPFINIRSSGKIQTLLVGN
How it was run: as §1

ETV6 = ETV6 (Homo sapiens, UniProt P41212 1-452); conditions: protein: recombinant; tags: N-terminal GST; dsDNA, one strand shown
Chain of ETV6 (P41212 whole entry): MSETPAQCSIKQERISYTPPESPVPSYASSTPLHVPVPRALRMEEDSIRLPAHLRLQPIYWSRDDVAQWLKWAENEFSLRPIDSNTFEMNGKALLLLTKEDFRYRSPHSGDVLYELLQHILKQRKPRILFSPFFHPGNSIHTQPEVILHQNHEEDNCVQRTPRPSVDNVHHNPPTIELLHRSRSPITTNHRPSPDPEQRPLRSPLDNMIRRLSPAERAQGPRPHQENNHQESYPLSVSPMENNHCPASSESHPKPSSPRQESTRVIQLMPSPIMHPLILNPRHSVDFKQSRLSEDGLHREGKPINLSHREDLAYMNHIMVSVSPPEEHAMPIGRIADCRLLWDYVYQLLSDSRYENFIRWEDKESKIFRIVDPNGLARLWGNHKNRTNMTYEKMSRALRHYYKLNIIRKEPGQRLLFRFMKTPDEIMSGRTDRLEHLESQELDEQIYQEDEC
How it was run: as §1

CGACTA
binding signal (FEV): 1.31 fold enrichment (6-mer frequency, TF over GST control)
binding signal (ETV5): 1.25 fold enrichment (6-mer frequency, TF over GST control)
binding signal (HSF1): 1.52 fold enrichment (6-mer frequency, TF over GST control)
binding signal (SPIC): 1.47 fold enrichment (6-mer frequency, TF over GST control)
binding signal (ELF4): 1.48 fold enrichment (6-mer frequency, TF over GST control)
binding signal (ELK4): 1.58 fold enrichment (6-mer frequency, TF over GST control)
binding signal (ETV2): 1.49 fold enrichment (6-mer frequency, TF over GST control)
binding signal (ELF3): 1.41 fold enrichment (6-mer frequency, TF over GST control)
binding signal (CRX): 1.52 fold enrichment (6-mer frequency, TF over GST control)
binding signal (ETV1): 1.4 fold enrichment (6-mer frequency, TF over GST control)
binding signal (ERF): 1.31 fold enrichment (6-mer frequency, TF over GST control)
binding signal (ETV3L): 1.52 fold enrichment (6-mer frequency, TF over GST control)
binding signal (ETS2): 1.38 fold enrichment (6-mer frequency, TF over GST control)
binding signal (SPDEF): 1.37 fold enrichment (6-mer frequency, TF over GST control)
binding signal (ETV7): 1.31 fold enrichment (6-mer frequency, TF over GST control)
binding signal (ELF5): 1.34 fold enrichment (6-mer frequency, TF over GST control)
binding signal (ETV3): 1.21 fold enrichment (6-mer frequency, TF over GST control)
binding signal (ETV6): 1.28 fold enrichment (6-mer frequency, TF over GST control)

From publication PMC7862700, “An all-to-all approach to the identification of sequence-specific readers for epigenetic DNA modifications on cytosine”
